PubChem BioAssay
The source made the active and inactive calls. Unless noted, no rule for the calls is given here.

Tests used:
[1] = anti-His antibody binders, primary screen, artefact control for SMM control protein annotation, biochemical, small-molecule microarray, 635 nm fluorescence (AID 1128); details: anti-His Alexa647 antibody binding, higher = more signal;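 also: score merges feature fluorescence with signal-to-noise for each printed compound spot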
[2] = test system: Human papillomavirus type 1a E7 protein (residues 1-88); test: HPV1a E7 small-molecule binders, primary screen, biochemical, small-molecule microarray, residues 1-88, 635 nm (AID 1129); details: small-molecule microarray binding, fluorescence 635 nm; higher = more signal
[3] = target: Focal adhesion kinase 1 (Homo sapiens) (UniProt Q05397); test: small-molecule microarray binders of FAK, primary screen, biochemical, 635/667 nm fluorescence, BSA, DTT (AID 1130); details: PTK2 binding, 635 nm fluorescence, higher = more signal;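 also: composite of spot emission at 667 nm and signal to noise over triplicate slides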
Focal adhesion kinase 1 (Homo sapiens), sequence (Q05397 whole entry, looked up): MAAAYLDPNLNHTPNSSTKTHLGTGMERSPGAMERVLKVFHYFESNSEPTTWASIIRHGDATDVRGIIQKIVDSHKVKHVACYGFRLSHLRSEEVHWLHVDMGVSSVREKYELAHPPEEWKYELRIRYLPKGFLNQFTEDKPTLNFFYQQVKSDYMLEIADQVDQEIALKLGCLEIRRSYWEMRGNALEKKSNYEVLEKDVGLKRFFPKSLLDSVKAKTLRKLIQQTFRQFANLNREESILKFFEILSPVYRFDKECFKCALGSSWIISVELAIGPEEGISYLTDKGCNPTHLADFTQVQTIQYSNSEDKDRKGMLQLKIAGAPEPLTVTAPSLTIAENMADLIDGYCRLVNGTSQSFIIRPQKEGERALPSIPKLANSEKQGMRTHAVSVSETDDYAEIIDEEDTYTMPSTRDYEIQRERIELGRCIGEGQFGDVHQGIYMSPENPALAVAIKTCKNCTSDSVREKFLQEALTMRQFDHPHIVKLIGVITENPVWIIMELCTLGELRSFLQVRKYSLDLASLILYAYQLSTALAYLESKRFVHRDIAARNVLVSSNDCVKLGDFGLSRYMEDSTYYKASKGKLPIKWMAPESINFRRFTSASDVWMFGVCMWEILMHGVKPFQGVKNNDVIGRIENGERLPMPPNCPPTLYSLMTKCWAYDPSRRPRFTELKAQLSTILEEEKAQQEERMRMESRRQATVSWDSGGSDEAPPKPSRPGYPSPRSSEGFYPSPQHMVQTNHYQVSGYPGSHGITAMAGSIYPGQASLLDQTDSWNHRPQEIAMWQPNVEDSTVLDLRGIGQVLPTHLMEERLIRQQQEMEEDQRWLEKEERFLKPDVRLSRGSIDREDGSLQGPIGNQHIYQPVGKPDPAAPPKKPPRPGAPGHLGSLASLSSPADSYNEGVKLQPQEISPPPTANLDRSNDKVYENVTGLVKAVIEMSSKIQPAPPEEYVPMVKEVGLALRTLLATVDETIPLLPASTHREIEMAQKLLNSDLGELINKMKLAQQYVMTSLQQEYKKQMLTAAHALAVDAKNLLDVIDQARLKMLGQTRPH

[4] = test system: Fibrinogen (Alexa647-labelled); test: fibrinogen binders on compound microarrays, profiling panel, artefact control for SMM control-protein annotation, biochemical, small-molecule microarray, 635/667 nm fluorescence (AID 1131); details: fibrinogen-A647 binding fluorescence, higher = more signal;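 also: z-score merges 667 nm fluorescence with per-spot signal-to-noise over triplicate slides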
[5] = target: Follistatin (Homo sapiens) (UniProt P19883); test: follistatin binders on small-molecule microarrays, primary screen, biochemical, small-molecule microarray, 635/667 nm fluorescence (AID 1132); details: FST binding, 635 nm fluorescence, higher = more signal
Follistatin (Homo sapiens), sequence (P19883 whole entry, looked up): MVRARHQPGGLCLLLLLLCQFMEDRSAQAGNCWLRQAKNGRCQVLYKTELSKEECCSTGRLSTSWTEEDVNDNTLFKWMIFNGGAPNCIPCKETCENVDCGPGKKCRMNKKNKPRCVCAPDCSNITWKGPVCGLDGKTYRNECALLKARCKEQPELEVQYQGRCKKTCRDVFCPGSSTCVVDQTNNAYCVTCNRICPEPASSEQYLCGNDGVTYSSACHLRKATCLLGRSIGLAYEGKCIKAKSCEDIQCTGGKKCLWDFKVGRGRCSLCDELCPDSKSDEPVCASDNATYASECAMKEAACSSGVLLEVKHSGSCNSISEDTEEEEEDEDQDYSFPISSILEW

[6] = target: Fibroblast growth factor 2 (Homo sapiens) (UniProt P09038); test: FGF2 binders on small-molecule microarrays, primary screen, biochemical, small-molecule microarray, 635/667 nm fluorescence (AID 1133); details: small-molecule microarray binding, FGF2, fluorescence 635/667; higher = more signal
Fibroblast growth factor 2 (Homo sapiens), sequence (P09038 whole entry, looked up): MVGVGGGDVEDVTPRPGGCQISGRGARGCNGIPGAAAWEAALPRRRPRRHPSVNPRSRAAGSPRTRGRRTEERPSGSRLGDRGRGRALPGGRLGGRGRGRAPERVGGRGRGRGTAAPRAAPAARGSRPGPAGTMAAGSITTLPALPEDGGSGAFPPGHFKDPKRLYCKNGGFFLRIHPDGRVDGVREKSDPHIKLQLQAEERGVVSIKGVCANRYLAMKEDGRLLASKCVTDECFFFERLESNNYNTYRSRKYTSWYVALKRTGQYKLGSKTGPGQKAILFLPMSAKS

[7] = mitochondrial membrane potential change in A549 cells, profiling panel, cell-based, JC-1 fluorescence, basal, 24 h, 100 nL (AID 1138); details: higher = more signal;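 also: A549 lung adenocarcinoma cells under basal conditions with no added stimulus; test concentration not given here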
Lefty1 = Lefty1 binders on small-molecule microarrays, primary screen, biochemical, small-molecule microarray, 635/667 nm fluorescence (AID 1139); details: small-molecule microarray binding, fluorescence 635/667; higher = more signal
[8] = test system: wheat germ agglutinin (Triticum aestivum), Alexa647-labelled; test: wheat germ agglutinin binders on compound microarrays, profiling panel, artefact control for SMM control-protein annotation, biochemical, small-molecule microarray, 635/667 nm fluorescence (AID 1140); details: WGA-A647 binding, 635 nm fluorescence, higher = more signal;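 also: score merges 667 nm feature emission with signal to noise over triplicate slides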
[9] = target: Luciferin 4-monooxygenase (Photinus pyralis) (UniProt P08659); test: firefly luciferase enzyme inhibitors, primary screen, biochemical, luminescence, purified enzyme, 2006 set (AID 1141); details: SteadyGlo luminescence, 30 min, higher = more signal, called active from +8 up or from −8 down;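 also: cell-free assay with purified firefly luciferase at 100 ng per well in PBS; test concentration not given here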
Luciferin 4-monooxygenase (Photinus pyralis), sequence (P08659 whole entry, looked up): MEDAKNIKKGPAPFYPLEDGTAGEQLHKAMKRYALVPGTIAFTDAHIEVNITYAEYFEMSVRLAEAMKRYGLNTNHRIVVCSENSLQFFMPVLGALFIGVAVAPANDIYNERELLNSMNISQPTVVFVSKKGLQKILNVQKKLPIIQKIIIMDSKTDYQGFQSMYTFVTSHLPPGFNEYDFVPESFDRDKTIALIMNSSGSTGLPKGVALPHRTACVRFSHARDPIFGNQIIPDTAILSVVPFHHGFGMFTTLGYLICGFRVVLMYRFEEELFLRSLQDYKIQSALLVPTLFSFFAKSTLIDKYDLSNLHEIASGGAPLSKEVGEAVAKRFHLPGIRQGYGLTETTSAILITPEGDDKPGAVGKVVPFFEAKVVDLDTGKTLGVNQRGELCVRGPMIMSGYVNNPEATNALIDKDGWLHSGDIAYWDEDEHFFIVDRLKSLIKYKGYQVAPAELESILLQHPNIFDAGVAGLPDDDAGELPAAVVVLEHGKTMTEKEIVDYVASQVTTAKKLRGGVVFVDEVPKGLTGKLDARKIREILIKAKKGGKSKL

[10] = test system: Wnt5a (protein binding on small-molecule microarray); test: Wnt5a binders on small-molecule microarray, primary screen, biophysical, 635/667 nm fluorescence (AID 1142); details: 635 nm fluorescence, higher = more signal;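 also: fluorescence read at 667 nm with signal to noise per printed feature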
[11] = cell viability in Huh7 cells, primary screen, cytotoxicity control for HCV replication inhibitor project, CellTiter-Glo luminescence, basal, 48 h (AID 1143); details: Huh7 HCV replicon, higher = more signal, called active from +8 up or from −8 down;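 also: Huh7 hepatoma cells carrying a hepatitis C replication reporter with no stimulus; test concentration not given here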
[12] = P. aeruginosa biofilm formation inhibitors, primary screen, PAO1 strain, BacTiter-Glo luminescence, LB-PBS (AID 1144); details: 12 h, higher = more signal
[13] = CREB reporter modulators without forskolin, primary screen, cell-based, PC12, CRE-LacZ reporter, unstimulated (AID 1145); details: no forskolin, luminescence, 4.5 h, higher = more signal, called active from +8 up or from −8 down
[14] = CREB reporter modulators under forskolin, primary screen, cell-based, PC12, CRE-LacZ reporter, forskolin-stimulated (AID 1146); details: luminescence, 4.5 h, higher = more signal, called active from +8 up or from −8 down;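 also: PC12 cells with 6xCRE LacZ reporter stimulated by forskolin 10 µM; beta-galactosidase reporter signal reflecting CREB driven transcription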
[15] = target: Streptavidin (Streptomyces avidinii) (UniProt P22629); test: streptavidin binders on small-molecule microarray, primary screen, artefact control for SMM compound annotation, biophysical, 635/667 nm fluorescence (AID 1147); details: streptavidin binding, higher = more signal;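 also: signal reflects streptavidin binding to arrayed compounds as a control protein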
Streptavidin (Streptomyces avidinii), sequence (P22629 whole entry, looked up): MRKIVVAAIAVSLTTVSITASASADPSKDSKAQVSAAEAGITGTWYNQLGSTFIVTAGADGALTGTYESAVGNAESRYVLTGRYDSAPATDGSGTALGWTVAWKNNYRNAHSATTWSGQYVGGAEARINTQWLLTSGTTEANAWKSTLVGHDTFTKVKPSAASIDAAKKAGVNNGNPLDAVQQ

[16] = small-molecule binders of probe aInhba, primary screen, biochemical, small-molecule microarray, 635/667 nm fluorescence (AID 1148); details: higher = more signal;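 also: score merges 667nm spot fluorescence with signal-to-noise for antibody binding to printed compounds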
Torsin-1A (Homo sapiens) [17] = target: Torsin-1A (Homo sapiens) (UniProt O14656); test: torsin A binders from cell lysate, primary screen, small-molecule microarray, wild-type, 635/667 nm (AID 1149); details: COS7 hTOR1A-WT lysate, 635 nm fluorescence, higher = more signal
Torsin-1A (Homo sapiens), sequence (O14656 whole entry, looked up): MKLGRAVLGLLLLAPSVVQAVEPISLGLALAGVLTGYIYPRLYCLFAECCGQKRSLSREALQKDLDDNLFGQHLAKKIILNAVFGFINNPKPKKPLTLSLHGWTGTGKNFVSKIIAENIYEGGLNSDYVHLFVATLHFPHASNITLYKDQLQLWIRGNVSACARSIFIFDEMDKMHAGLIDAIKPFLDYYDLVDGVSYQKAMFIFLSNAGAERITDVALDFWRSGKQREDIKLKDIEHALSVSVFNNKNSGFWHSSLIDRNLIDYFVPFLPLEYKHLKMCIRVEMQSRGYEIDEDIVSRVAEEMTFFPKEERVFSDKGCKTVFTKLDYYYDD

Torsin-1A (Homo sapiens) [18] = target: Torsin-1A (Homo sapiens) (UniProt O14656); test: small-molecule binders of mutant TOR1A in lysate, primary screen, cell lysate, small-molecule microarray, COS7 lysate, 635/667 nm fluorescence (AID 1150); details: COS7 hTOR1A mutant lysate, 635 nm fluorescence, higher = more signal;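 also: score pools 667 nm emission and signal to noise measuring lysate protein binding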
[19] = test system: Sonic hedgehog protein (Shh); test: small-molecule binders of Shh protein, primary screen, biochemical, small-molecule microarray, 635/667 nm fluorescence (AID 1151); details: small-molecule microarray binding, 635 nm fluorescence; higher = more signal;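 also: Shh protein binding to compounds spotted on small-molecule microarray slides; score combines spot fluorescence intensity with signal-to-noise across triplicate slides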

| Compound | composite z-score [1] | composite z-score [2] | composite z-score [3] | composite z-score [4] | composite z-score [5] | composite z-score [6] | z-score [7] | composite z-score (Lefty1) | composite z-score [8] | z-score [9] | composite z-score [10] | z-score [11] | z-score [12] | z-score [13] | z-score [14] | composite z-score [15] | composite z-score [16] | composite z-score (Torsin-1A (Homo sapiens) [17]) | composite z-score (Torsin-1A (Homo sapiens) [18]) | composite z-score [19] |
| --- | --- | --- | --- | --- | --- | --- | --- | --- | --- | --- | --- | --- | --- | --- | --- | --- | --- | --- | --- | --- |
| O=C(NCCN1CCOCC1)[C@@H]1c2ccccc2C(=O)N(Cc2ccccc2C(F)(F)F)[C@H]1c1ccc(CO)cc1 | -1.48 | 0.0783 | -0.331 | -0.676 | -0.2 | -0.0425 | 2.63 | -1.24 | 0.708 | -0.676 (inactive) | -0.316 | -0.0154 (inactive) | 0.151 (inactive) | 0.324 (inactive) | -1.32 (inactive) | -1.12 | -0.224 | -0.691 | 0.0912 | -0.112 |
| C=CCC(OC(C)=O)[C@@H]1[C@@H](N(Cc2cc3ccccc3o2)C(=O)Cc2ccc(OC)cc2)c2cc(OCCCO)ccc2N1C(=O)c1ccc2ccccc2n1 (stereo not given in full) | 0.264 | -0.314 | 0.138 | 0.301 | 0.654 | 0.0376 | -0.194 | 0.0249 | -0.0063 | -0.219 (inactive) | -0.124 | -1.03 (inactive) | 0.267 (inactive) | 4.52 (inactive) | -0.24 (inactive) | 0.229 | -0.0103 | 0.135 | -0.136 | 0.0685 |
| N#Cc1ccc(C(O)C2C=CC3C(=O)NC(=O)C3N2Nc2ccc(Cl)cc2Cl)cc1 (stereo not given) | 0.299 | 0.534 | 0.352 | 0.732 | -0.0644 | -0.164 | 1.28 | -0.781 | 1.08 | 0.293 (inactive) | -0.0844 | 0.199 (inactive) | -0.376 (inactive) | 0.629 (inactive) | -0.728 (inactive) | 0.865 | 0.104 | -0.404 | 0.0924 | -0.855 |
| COc1ccc([Si](C)(C)[C@@H]2[C@@H](CC(=O)N3Cc4ccccc4C[C@H]3CO)O[C@]3(C(=O)N(Cc4ccc(N5CCOC5=O)cc4)c4ccccc43)[C@H]2C)cc1 | 1.74 | 0.986 | 0.239 | 0.55 | 1.32 | 1.49 | 0.138 | 1.53 | 0.914 | -0.912 (inactive) | -0.0088 | -4.75 (inactive) | -0.081 (inactive) | 0.949 (inactive) | -0.888 (inactive) | -0.0492 | -0.128 | 0.438 | 0.702 | 1.96 |
| CCOC(=O)C[C@H]1[C@H](OC(=O)c2ccccc2-c2ccccc2)[C@@H](NC(=O)C2CCCCC2)c2cc(OCCCO)ccc2N1C(=O)c1ccc2ccccc2n1 | 0.316 | 0.667 | 0.853 | 0.593 | 1.15 | 0.889 | 0.309 | 1.09 | 0.27 | 0.595 (inactive) | 0.243 | -0.911 (inactive) | 0.507 (inactive) | 4.83 (inactive) | 1.51 (inactive) | 0.155 | 0.222 | 0.237 | 0.133 | 0.897 |
| COc1ccc([Si](C)(C)[C@H]2[C@H](CCO)O[C@@]3(C(=O)N(Cc4cccc(N(C=O)c5ccccc5)c4)c4ccccc43)[C@@H]2C)cc1 | 0.911 | 1.19 | -0.048 | 0.777 | 0.832 | 0.886 | 0.837 | 1.05 | 0.259 | 0.281 (inactive) | 0.313 | -6.26 (inactive) | -0.914 (inactive) | -0.417 (inactive) | -1.56 (inactive) | 1.21 | -0.018 | 0.939 | 1.01 | 1.78 |
| COC(=O)[C@@]1(Cc2ccccc2)[C@H]2c3cc(C(=O)N(C)C)n(Cc4ccc(S(C)(=O)=O)cc4)c3C[C@H]2CN1C(=O)c1ccccc1 | 3.21 | 0.884 | 1.31 | 0.989 | -0.0741 | -0.277 | -0.699 | -0.367 | 1.13 | 1.6 (inactive) | 0.493 | -1.6 (inactive) | -0.361 (inactive) | 0.39 (inactive) | 1.02 (inactive) | 2.48 | 0.496 | -0.178 | 1.13 | -0.68 |
| C[N+](C)(C)CCCC[C@@H]1NC(=O)[C@@H]2C[C@H](C(=O)NCc3ccc(F)cc3)[C@H](c3ccc(O)cc3)N2C1=O | 0.928 | -0.321 | 0.951 | -0.965 | 1.34 | 1.6 | 0.526 | 0.0338 | -0.3 | -0.41 (inactive) | -0.176 | -0.0669 (inactive) | -1.22 (inactive) | 0.692 (inactive) | 0.663 (inactive) | -0.369 | -0.0963 | 0.965 | 0.729 | 1.64 |
| CCCC=C(CCC)[C@@H](NC(=O)c1ccc(C(F)(F)F)cc1)c1ccc(C(F)(F)F)cc1 | 0.549 | 1.23 | 0.156 | 1 | 0.384 | -0.635 | 2.65 | 0.131 | 1.38 | 2.29 (inactive) | 0.63 | -2.78 (inactive) | 0.429 (inactive) | 0.779 (inactive) | 0.34 (inactive) | 0.48 | 0.207 | 0.342 | 0.587 | -0.605 |
| CN1C(=O)C2C(C1=O)C1C=C(CCCO)C2C(C2CC2)N1Cc1cccc(OC(F)(F)F)c1 (stereo not given) | 1.37 | 0.925 | 1.35 | 0.0349 | -0.0603 | -0.862 | -0.198 | 0.0613 | 1.04 | -0.478 (inactive) | -0.317 | -0.591 (inactive) | 0.55 (inactive) | -0.348 (inactive) | 1.3 (inactive) | 0.851 | -0.101 | 1.03 | 1.76 | -0.525 |
